Source: PubChem BioAssay
ClpP mod – qHTS Assay for Activators of ClpP. ATP-dependent Clp protease proteolytic subunit (Bacillus subtilis (strain 168)), P80244. purified B. subtilis ClpP, FRET peptide cleavage, 20 min. Potency, µM (doses to about 57.5 µM), for the others: top-dose activity change, negative = active. 340,000 tested, 1.9% active; active = well fitted falling curve with a large enough effect; inconclusive = small, poorly fitted or top-dose-only effect; inactive = no such curve, though single readings can be large or run the other way; note: potency is the fitted concentration of half-maximal effect; the source files actives as falling curves though it sought activators and does not explain the sign; nearly all actives have a fitted effect of over 65% in size
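FRET quenching reversal measured ClpP activation: 10 microg/mL B. subtilis ClpP at pH 8 with the FRET-FV decapeptide, read at 430 nm after 320 nm excitation. The 20-min minus 0-min signal was scaled between DMSO/no-enzyme wells and ADEP (5.8 microM final).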
GLP1R inv ag – qHTS of GLP-1 Receptor Inverse Agonists (Inhibition Mode). HEK293 GLP-1R CRE-luciferase, luminescence, 24 h; GLP-1R form is constitutively active. AID 624417, 2012. Potency, µM (titrated, usually from 38.3 µM), without a hit: at the top dose activity change, negative = inhibition, usual class: inhibitors. 410,000 tested, 1.6% active. Glucagon-like peptide 1 receptor (Homo sapiens), P43220; note: potency is the fitted concentration of half-maximal effect; % is set by controls: 0 for no effect and ±100 for the full control effect; nearly all actives have a fitted effect of over 55% in size
Target sequence (P43220 whole entry, looked up): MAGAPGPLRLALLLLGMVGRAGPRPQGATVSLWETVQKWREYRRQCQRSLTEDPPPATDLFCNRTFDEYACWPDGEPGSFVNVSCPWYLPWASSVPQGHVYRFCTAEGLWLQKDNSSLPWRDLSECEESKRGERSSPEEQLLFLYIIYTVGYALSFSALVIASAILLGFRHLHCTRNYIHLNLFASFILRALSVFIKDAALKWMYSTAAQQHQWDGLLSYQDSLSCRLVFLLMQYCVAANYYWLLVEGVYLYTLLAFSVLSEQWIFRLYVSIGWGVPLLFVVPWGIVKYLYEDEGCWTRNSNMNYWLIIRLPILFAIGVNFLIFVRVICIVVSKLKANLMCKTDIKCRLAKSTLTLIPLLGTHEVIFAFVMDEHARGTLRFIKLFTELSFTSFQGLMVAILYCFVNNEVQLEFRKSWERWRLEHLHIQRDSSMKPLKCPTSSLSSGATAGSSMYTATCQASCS
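Constitutively active GLP-1R drives a cAMP-responsive luciferase in stably transfected HEK293 cells; test compounds are added after overnight (12 h) attachment and left 24 hr, and signal loss in luminescence marks inhibition.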
LDHA inh – qHTS assay for inhibitors of human lactate dehydrogenase; L-lactate dehydrogenase A chain (Homo sapiens), P00338; purified LDHA, NADH/diaphorase-resazurin fluorescence; hits give low values; activity change, % (values are at about 110 or 230 µM); 480,000 tested, 0.15% active; in the data active = activity change below about -30%; inconclusive = mostly about -25% to -30%;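 note: plate controls were DMSO wells for no effect and wells without enzyme for full effect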
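LDH5 2 nM; NADH 0.06 mM, pyruvate 0.2 mM; 200 mM Tris pH 7.4, EDTA, Tween-20; 5 min RT. Detection: diaphorase 0.133 mg/mL + resazurin 37 µM, fluorescence ex540/em590 at 0 and 20 min; normalized to enzyme-free and DMSO wells.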
GLP1R ag – qHTS of GLP-1 Receptor Agonists. HEK293 GLP-1R CRE-luciferase, luminescence, 4-6 h; cells express a hypersensitive GLP-1R form. Potency, µM (top dose mostly 45.6 µM), inactives show at the highest dose activation, actives largely listed as activators. 380,000 tested, 0.007% active. AID 624172, 2012; note: potency is the fitted concentration of half-maximal effect; % of control where 0% means no effect
GLP1R cytotox – qHTS of GLP-1 Receptor Inverse Agonists: Cytotox Screen; HEK293 cAMP-luciferase reporter cells, luminescence, 24 h; Potency, µM (highest dose often 38.3 µM), inactives show at the top dose activity change, negative = inhibition, usual class: inhibitors; 410,000 tested, 0.13% active; AID 624418, 2012;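 note: loss of luciferase light is scored as toxicity; potency is the fitted concentration of half-maximal effect; % is set by controls: 0 for no effect and ±100 for the full control effect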
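Luminescence readout: signal drop marks cytotoxicity. Plated cells grew 12 h at 37 °C, 5% CO2, received 23 nL compound for 24 h, then got luciferase reagent, read after 12 min at RT.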
p53 reactivation – qHTS assay for re-activators of p53 using a Luc reporter; AID 504706, 2011; H1299 p53-A138V BP100-luciferase reporter, luminescence, 24 h; 320,000 tested, 0.063% active; Potency, µM (titrated, usually from 92.2 µM), for inactives: at the highest dose activity change, positive = activation, usual class: activators; note: potency is the fitted concentration of half-maximal effect; % of control where 0% means no effect; nearly all actives have a fitted effect of over 45% in size
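H1299 (p53-null), stable ts p53-A138V + BP100-Luc; 1000 cells/well, Opti-MEM/10% FBS; cpd 4 pt, 1:5; 24 h, 37 deg C, 5% CO2; detection reagent 10 min RT; luminescence.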
* marks the source's active call; other numbers are inactive results; ? = inconclusive; . = no result given; [ ] = dose if it differs, or a comment. Compounds with a hit are over-represented: about 2.9% of the library has one in this group of screens. Unless noted, calls come from the whole dose curve; as a rule, active = well fitted curve in the direction sought with a large enough effect; inconclusive = small, poorly fitted or top-dose-only effect, or another doubt; inactive = no such curve, though single readings can be large; an effect the other way counts as inactive or inconclusive.

SMILES	ClpP mod	GLP1R inv ag	LDHA inh	GLP1R ag	GLP1R cytotox	p53 reactivation
O=C(Nc1ccccc1)NC1CC2CCC(C1)N2Cc1nnnn1Cc1ccc2c(c1)OCO2 (configuration not stated)	2%	0%	-3	0%	-13%	-13%
C=CCn1c(Sc2ncc([N+](=O)[O-])s2)n[nH]c1=O	-1%	?	3	-8%	8.9µM*	-10%
CN(CCOc1ccc(Cl)cc1)CC(=O)Nc1ccc(OC(F)F)cc1	-3%	?	1	-3%	-4%	1%
CC(C)(C)S(=O)(=O)c1ccc2nc3c(n2c1)CCCC3	28µM*	6%	-7	4%	14%	-1%
O=S1(=O)CCN2C=C(Br)C=C(Br)C2=N1	25µM*	8%	-5	-7%	0%	0%
c1ccc(CN2CCN(CCOCCOc3cccc4ccccc34)CC2)cc1	.	7.9µM*	-23	0%	?	-1%
O=C(COc1ccccc1)Nc1ccc(-c2ccc(N3CCOCC3)nn2)cc1	16µM*	?	-3	1%	11%	28%
Cc1ccc(C)c(NS(=O)(=O)c2ccc(OCC(=O)N3CCCC3)cc2)c1	-1%	0%	-9	4%	8%	-4%
CSc1ncccc1C(=O)NCC12CC3CC(CC(C3)C1)C2	.	?	-7	8%	3%	0%
COc1ccc(Oc2c(C)oc3c(CN(C)C)c(O)ccc3c2=O)cc1	28µM*	5%	-1	-5%	-1%	2%
C=CCn1c(CSc2ccccc2[N+](=O)[O-])n[nH]c1=S	.	-23%	7	0%	-22%	2%
c1ccc(Oc2nc(-c3ccccn3)nc3ccccc23)cc1	.	?	-11	12%	?	18%
Cc1ccc(-c2cc(C(=O)N3CC(C)OC(C)C3)c3ccccc3n2)o1 (configuration not stated)	14µM*	13%	-1	12%	50%	24%
O=C(O)C(Cc1c[nH]c2ccccc12)NS(=O)(=O)c1ccc(Br)cc1 (configuration not stated)	.	1%	1	1%	5%	-3%
O=C(N/N=C/c1ccccc1)C(=O)N/N=C/c1ccccc1	.	8%	0	4%	-11%	4%
COC(=O)c1ccccc1NC(=O)c1ccc(=O)n(Cc2cccc(C)c2)c1	-9%	3%	0	10%	0%	.
O=C(OC(C(=O)c1ccccc1)c1ccccc1)c1ccco1 (configuration not stated)	.	.	-7	.	.	.
O=C(NN=C1CCCCCC1)c1cccs1	0%	42%	1	-1%	-5%	40µM*
CC12CCC(C(=O)N3CCc4ccccc43)(CC1=O)C2(C)C (configuration not stated)	-5%	13µM*	2	0%	-3%	-5%
S=C(Nc1ccc(Cl)cc1)N1CCc2ccccc21	.	.	3	.	.	.
CCOc1c(C)cnc2c1c(=O)n(Cc1cccc(Cl)c1)c(=O)n2C	-14%	10µM*	0	3%	37%	11%
Cc1nc(SCC(=O)N(C)C2CCS(=O)(=O)C2)c2ccccc2n1 (configuration not stated)	-5%	-23%	-3	0%	5%	8%
